Our source for the Potency and outcome values is PubChem BioAssay (NCATS).

Each structure is given as a SMILES string. Unmarked numbers belong to inactive results. Inconclusive results are not listed. Activity calls are given as the source filed them. Calls come from the whole dose curve; as a rule, active = well fitted curve in the direction sought with a large enough effect; inconclusive = small, poorly fitted or top-dose-only effect, or another doubt; inactive = no such curve, though single readings can be large; an effect the other way counts as inactive or inconclusive. Residues, ends and D or L forms follow the SMILES beside them. *: point of attachment. Cbz = O=C(OCc1ccccc1)*

The target of test [1] is Arylsulfatase A (Homo sapiens) (UniProt P15289). Briefly: qHTS screen for enhancers of Arylsulfatase A (ASA1): LOPAC Validation Assay (AID 720538). Note: potency is the fitted concentration of half-maximal effect. Summed up: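 First, ASA-I179S fibroblasts from an MLD patient adhered for 6 hrs. Next, compounds were added for 48h. Then pNCS substrate (0.5mM final) with lysis buffer reacted 14h at room temperature before NaOH stop and fluorescence measurement.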
Sequence of Arylsulfatase A (Homo sapiens) (P15289 whole entry, looked up): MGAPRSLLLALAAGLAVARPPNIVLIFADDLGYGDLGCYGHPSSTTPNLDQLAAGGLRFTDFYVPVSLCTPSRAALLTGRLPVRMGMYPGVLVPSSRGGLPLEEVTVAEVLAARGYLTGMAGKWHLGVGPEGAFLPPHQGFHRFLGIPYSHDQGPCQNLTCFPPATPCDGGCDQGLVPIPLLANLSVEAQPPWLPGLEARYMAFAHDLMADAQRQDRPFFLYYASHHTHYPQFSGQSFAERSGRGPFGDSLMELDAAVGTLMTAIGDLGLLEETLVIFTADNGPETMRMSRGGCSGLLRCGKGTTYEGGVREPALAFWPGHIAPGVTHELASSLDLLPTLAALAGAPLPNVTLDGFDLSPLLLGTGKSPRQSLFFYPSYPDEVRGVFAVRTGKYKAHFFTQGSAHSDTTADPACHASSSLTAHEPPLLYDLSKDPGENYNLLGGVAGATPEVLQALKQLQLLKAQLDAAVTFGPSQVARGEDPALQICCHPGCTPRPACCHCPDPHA

Test [2] is described as follows: qHTS for compounds that reverse cellular toxicity of Amyloid beta (A-beta) peptide in yeast: LOPAC Validation Assay (AID 720559). Summed up: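 Activity is expressed relative to DMSO and an equimolar ferric chloride/clioquinol mix. Compounds were pinned into medium with A-beta-expressing yeast, grown 48 hr at 30 C, then read by absorbance at 600 nm.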
For orientation: Quantitative high-throughput screening tests each substance at several concentrations.

Test [3] can be described thus: qHTS for Activators of Parkin Expression: LOPAC Validation Assay (NLuc Reporter) (AID 720572). A digest of the protocol: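 Neuronal line stably carrying a FLuc/NLuc coincidence reporter under the Parkin promoter, seeded 24 h, then dosed in 7-point series for 24 h at 37 C. NLuc luminescence read after FLuc; normalized to DMSO and positive control (100%).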
Test [4] can be described thus: qHTS for Activators of Parkin Expression: LOPAC Validation Assay (FLuc Reporter) (AID 720573). A digest of the protocol: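 A neuronal cell line harbouring FLuc and NLuc reporters behind the Parkin promoter was exposed to compounds for 24 h. Firefly luciferase signal, measured after 10 min with detection reagent, was scaled to DMSO and positive-control wells.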
Test [5] has as its target Hexokinase-4 (Homo sapiens) + Glucokinase regulatory protein (Homo sapiens) (UniProt P35557+Q14397). As to the kind of experiment: qHTS assay for inhibitors of recombinant human GCK-GKRP interaction: Diaphorase-coupled assay (AID 743205). A digest of the protocol: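 Inhibitors of the GCK–GKRP complex relieve GKRP suppression of GCK, detected through a G6PDH–diaphorase cascade reducing resazurin. Human GST-GCK and FLAG-GKRP are used at 10 nM with 5 mM glucose and 0.4 mM ATP.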

Sequence of Hexokinase-4 (Homo sapiens) + Glucokinase regulatory protein (Homo sapiens) (P35557 whole entry, looked up): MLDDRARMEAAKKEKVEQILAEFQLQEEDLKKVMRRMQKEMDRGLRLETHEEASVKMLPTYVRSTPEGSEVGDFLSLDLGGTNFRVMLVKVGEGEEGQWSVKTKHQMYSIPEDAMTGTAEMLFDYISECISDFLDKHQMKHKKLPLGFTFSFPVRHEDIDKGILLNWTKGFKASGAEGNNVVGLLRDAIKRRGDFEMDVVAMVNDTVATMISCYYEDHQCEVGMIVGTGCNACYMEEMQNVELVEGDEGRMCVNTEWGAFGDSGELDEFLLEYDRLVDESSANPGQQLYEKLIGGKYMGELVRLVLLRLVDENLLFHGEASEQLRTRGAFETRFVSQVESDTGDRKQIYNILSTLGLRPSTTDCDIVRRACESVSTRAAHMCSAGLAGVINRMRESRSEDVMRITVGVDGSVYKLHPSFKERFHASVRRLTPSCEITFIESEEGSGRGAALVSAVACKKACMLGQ
Sequence of Hexokinase-4 (Homo sapiens) + Glucokinase regulatory protein (Homo sapiens) (Q14397 whole entry, looked up): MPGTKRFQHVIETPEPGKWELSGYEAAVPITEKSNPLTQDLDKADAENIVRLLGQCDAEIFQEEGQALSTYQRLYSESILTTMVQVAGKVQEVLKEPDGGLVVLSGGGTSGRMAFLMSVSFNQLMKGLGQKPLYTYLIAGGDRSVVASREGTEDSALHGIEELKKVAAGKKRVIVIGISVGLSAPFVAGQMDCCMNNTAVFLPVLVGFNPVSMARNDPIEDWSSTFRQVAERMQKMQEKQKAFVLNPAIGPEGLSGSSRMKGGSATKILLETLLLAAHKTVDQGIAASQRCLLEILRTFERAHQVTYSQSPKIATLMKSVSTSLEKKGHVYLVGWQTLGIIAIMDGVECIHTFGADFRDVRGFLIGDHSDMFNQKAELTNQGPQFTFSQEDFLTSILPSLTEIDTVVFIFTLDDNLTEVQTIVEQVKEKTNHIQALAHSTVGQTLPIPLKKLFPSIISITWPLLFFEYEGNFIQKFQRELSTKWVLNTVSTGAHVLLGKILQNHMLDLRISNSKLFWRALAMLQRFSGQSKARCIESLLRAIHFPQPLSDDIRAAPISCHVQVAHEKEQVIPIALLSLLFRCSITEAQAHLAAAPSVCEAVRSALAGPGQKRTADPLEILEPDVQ

Consider `CCCn1c(=O)c2c(ncn2C)n(CCC)c1=O`, for which the Potency entry in test [1], in test [3], in test [4] and in test [5] was “inactive” each time. The compound was called inactive in test [2].

Turning to `NC/C=C\C(=O)O`, the Potency result in test [1], in test [3], in test [4] and in test [5] was “inactive” each time. Moreover, in test [2], the result was inactive.

With `O=c1ccc2c(OCCCCc3ccccc3)c3ccoc3cc2o1`, the Potency result in test [1], in test [3], in test [4] and in test [5] was “inactive” throughout. In test [2], the compound was called inactive.

With `Cc1cccc(C2CN(C)CCc3c2cc(O)c(O)c3Cl)c1` (stereo not given), the Potency entry in test [1], in test [3], in test [4] and in test [5] was “inactive” each time. Besides, the result in test [2] was inactive.

On to `C=C1C[C@@]23CC[C@H]4[C@@](C)(CCC[C@@]4(C)C(=O)O)[C@@H]2CC[C@]1(O)C3`, for which the Potency result in test [1], in test [3], in test [4] and in test [5] was “inactive” throughout. Besides, the compound was classed as inactive in test [2].

For `CC(C)[C@H](NC(=O)OCc1ccccc1)C(=O)N[C@H](C=O)Cc1ccccc1` (Cbz-Val-Phe-aldehyde), the Potency result in test [1], in test [3], in test [4] and in test [5] was “inactive” throughout. Further, the result in test [2] was inactive.

As to `CCCCOc1cc(CC2CNC(=O)N2)ccc1OC` (stereo not given), the Potency entry in test [1], in test [3], in test [4] and in test [5] was “inactive” each time. In addition, in test [2], the outcome was inactive.

For the compound `Cn1c(=O)[nH]c2ncn(C)c2c1=O`, the Potency entry in test [1], in test [3], in test [4] and in test [5] was “inactive” each time. The compound was called inactive in test [2].

Take `CCSC(=N)N`: the Potency entry in test [1], in test [3], in test [4] and in test [5] was “inactive” each time. The outcome in test [2] was inactive.

Regarding `CC#CCOC(=O)c1c(C)nc2sc3c(c2c1N)CCC(O)C3` (stereo not given), the Potency entry in test [1], in test [3], in test [4] and in test [5] was “inactive” in each case. Moreover, the compound was classed as inactive in test [2].

As for `CC(C)NC[C@H](O)COc1ccc(CC(N)=O)cc1`, the Potency result in test [1], in test [3], in test [4] and in test [5] was “inactive” in each case. In test [2], the outcome was inactive.

For `O=c1[nH]c2ccccc2c2ccccc12`, the Potency entry in test [1], in test [3], in test [4] and in test [5] was “inactive” throughout. Further, the outcome in test [2] was inactive.

`Cn1cc(C(F)(F)F)nc1-c1ccc(OCC(O)CNCCOc2ccc(O)c(C(N)=O)c2)cc1` (stereo not given): the Potency entry in test [1], in test [3], in test [4] and in test [5] was “inactive” in each case. For the same compound, the outcome in test [2] was inactive.

On to `N[C@@H](CCCC(=O)O)C(=O)O`, for which the Potency entry in test [1], in test [3], in test [4] and in test [5] was “inactive” each time. For the same compound, the outcome in test [2] was inactive.

Consider `NS(=O)(=O)c1cccc2c1c([N+](=O)[O-])cc1nc(O)c(O)nc12`, for which the Potency in test [1] was 10.7 µM (active). In addition, in test [2], the compound was called inactive. The Potency entry in test [3], in test [4] and in test [5] was “inactive” each time.

For the compound `NCCNS(=O)(=O)c1cccc2c(Cl)cccc12`, the Potency entry in test [1], in test [3], in test [4] and in test [5] was “inactive” in each case. For the same compound, in test [2], the compound was classed as inactive.

Consider `CCCCCCCCCCCCCCC[C@H](O)[C@H](N)CO`, for which the Potency result in test [1], in test [3], in test [4] and in test [5] was “inactive” in each case. Moreover, in test [2], the compound was classed as inactive.

With `O=[N+]([O-])c1cccc2c(Br)[nH]nc12`, the Potency entry in test [1], in test [3], in test [4] and in test [5] was “inactive” in each case. In addition, the compound was called inactive in test [2].
